ChEMBL document CHEMBL3988442, “University of Dundee, Small-Polar-MMV Screening Library” (2021)
For some assays here: Potency and affinity values are given separately.

How the values were obtained:
Set-up in all cases: scale not given: direction of the effect not stated beside the values
[1] = molecular target: Protein translocase subunit SecA (Escherichia coli (strain K12)) (UniProt P10408); assay: Assay to Identify E. coli SecA ATPase Inhibitors; format: functional; conditions: 30 µM
[2] = molecular target: T1, Ubiquitin-activating enzyme e1, putative (Leishmania donovani (strain BPK282A1)) (UniProt E9BSI1); assay: Leishmania donovani Ubiquitin Activating Enzyme (LdE1); format: functional; conditions: 30 µM
T1 sequence (whole entry): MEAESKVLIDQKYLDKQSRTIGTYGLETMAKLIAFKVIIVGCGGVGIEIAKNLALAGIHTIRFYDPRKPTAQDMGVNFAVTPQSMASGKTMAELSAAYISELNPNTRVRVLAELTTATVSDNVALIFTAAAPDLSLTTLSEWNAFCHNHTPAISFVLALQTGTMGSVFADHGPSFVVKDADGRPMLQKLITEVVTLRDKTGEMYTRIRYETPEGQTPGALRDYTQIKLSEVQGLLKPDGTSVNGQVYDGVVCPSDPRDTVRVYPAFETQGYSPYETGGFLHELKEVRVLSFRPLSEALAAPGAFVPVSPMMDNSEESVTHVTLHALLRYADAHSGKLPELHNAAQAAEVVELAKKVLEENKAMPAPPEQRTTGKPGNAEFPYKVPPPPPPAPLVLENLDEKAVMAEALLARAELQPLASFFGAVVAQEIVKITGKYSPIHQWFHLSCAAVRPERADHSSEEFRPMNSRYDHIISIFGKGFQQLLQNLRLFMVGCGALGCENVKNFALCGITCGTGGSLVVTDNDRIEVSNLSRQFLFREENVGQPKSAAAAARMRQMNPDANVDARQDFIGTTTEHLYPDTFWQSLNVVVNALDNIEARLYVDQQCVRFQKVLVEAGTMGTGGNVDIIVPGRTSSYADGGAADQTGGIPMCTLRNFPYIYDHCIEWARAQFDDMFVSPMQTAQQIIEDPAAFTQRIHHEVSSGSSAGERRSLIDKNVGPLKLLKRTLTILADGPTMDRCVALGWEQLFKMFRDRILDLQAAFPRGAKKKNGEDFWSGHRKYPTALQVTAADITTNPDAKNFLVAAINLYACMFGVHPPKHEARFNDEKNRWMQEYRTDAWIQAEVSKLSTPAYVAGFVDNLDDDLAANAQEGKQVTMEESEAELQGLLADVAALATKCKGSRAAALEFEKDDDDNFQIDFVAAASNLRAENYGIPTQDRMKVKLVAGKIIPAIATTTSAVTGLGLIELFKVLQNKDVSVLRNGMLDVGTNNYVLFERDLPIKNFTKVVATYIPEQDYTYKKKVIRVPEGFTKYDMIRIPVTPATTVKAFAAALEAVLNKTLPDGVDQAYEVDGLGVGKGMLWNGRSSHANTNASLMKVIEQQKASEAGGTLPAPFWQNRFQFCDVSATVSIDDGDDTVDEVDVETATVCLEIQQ

[3] = molecular target: AMP-activated protein kinase, AMPK (Homo sapiens) (UniProt P54646+O43741+P54619+Q9UGJ0+Q9Y478+Q13131+Q9UGI9); assay: AMP-dependent Kinase enzyme assay. An in vitro enzyme assay that detects ADP turnover that is directly proportional to AMPK activity. This uses naive AMPK that is activated during the assay with MK-8722; format: functional; conditions: 30 µM
[4] = molecular target: Sialic acid-binding Ig-like lectin 9 (Homo sapiens) (UniProt Q9Y336); assay: Hs-Siglec9 ALPHAscreen SOP 20170721; conditions: 10 µM
Sialic acid-binding Ig-like lectin 9 (Homo sapiens), sequence (Q9Y336 whole entry): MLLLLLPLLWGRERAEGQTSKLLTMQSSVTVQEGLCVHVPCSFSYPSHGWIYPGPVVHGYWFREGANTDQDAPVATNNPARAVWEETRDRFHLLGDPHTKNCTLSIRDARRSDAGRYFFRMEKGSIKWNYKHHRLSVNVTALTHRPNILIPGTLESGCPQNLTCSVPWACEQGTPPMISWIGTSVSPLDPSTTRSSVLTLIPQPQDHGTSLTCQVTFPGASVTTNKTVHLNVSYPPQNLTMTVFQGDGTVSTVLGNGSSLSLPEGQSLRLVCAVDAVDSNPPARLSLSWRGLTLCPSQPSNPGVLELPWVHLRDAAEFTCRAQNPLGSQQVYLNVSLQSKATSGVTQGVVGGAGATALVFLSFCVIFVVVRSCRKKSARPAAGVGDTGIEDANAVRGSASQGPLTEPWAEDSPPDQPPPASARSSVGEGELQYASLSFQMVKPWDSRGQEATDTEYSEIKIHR

Trypanosoma cruzi = assay: Trypanosoma cruzi phosphomannomutase and mannose-1-phosphate guanylyltransferase assay; format: functional; conditions: 10 µM
[5] = molecular target: T2, Arginase-2, mitochondrial (Homo sapiens) (UniProt P78540); assay: in vitro enzyme assay to detect the production of urea directly proportional to the activity of Arginase II; format: functional; conditions: 33.3 µM; further: in the data most compounds retested in dose-response had high values
T2 sequence (whole entry): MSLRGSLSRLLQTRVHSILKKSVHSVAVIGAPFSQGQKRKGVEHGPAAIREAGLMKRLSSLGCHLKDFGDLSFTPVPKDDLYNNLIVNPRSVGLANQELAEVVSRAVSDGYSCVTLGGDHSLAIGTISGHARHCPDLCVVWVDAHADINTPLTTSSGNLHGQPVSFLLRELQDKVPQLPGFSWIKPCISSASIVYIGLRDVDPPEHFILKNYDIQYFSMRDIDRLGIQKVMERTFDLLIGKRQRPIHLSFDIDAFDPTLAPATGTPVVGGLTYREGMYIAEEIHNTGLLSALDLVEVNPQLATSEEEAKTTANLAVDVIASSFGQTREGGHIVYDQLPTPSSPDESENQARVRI

[6] = molecular target: T3, Proteasome subunit beta (Trypanosoma cruzi) (UniProt O96673); assay: Trypanosoma cruzi proteasome chymotrypsin-like activity (TcProtChymo) assay.; further: in the data most compounds retested in dose-response had high values; format: functional; conditions: 9.37 µM
T3 sequence (whole entry): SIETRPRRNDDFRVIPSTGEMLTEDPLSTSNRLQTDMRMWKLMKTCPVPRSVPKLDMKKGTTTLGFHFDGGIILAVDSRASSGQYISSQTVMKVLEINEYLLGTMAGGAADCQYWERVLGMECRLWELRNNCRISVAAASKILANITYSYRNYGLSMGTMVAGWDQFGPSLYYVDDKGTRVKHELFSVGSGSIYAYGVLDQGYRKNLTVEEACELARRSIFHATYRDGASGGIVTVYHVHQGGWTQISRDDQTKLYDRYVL

Homo sapiens = organism: Homo sapiens; assay: To identify inhibition of the IFN signalling (Jak-Stat) pathway via expression of an eGFP reporter gene under the control of an IFN-stimulated response element (ISRE) containing MxA promoter.; format: functional; conditions: 30 µM
[7] = molecular target: T4, Tyrosyl-tRNA synthetase, putative (Trypanosoma cruzi (strain CL Brener)) (UniProt Q4DSP6); assay: Trypanosoma cruzi tyrosyl tRNA synthetase (TcYRS) _High Tyrosine SOP; format: functional; conditions: 30 µM; further: in the data most compounds retested in dose-response had high values
T4 sequence (whole entry): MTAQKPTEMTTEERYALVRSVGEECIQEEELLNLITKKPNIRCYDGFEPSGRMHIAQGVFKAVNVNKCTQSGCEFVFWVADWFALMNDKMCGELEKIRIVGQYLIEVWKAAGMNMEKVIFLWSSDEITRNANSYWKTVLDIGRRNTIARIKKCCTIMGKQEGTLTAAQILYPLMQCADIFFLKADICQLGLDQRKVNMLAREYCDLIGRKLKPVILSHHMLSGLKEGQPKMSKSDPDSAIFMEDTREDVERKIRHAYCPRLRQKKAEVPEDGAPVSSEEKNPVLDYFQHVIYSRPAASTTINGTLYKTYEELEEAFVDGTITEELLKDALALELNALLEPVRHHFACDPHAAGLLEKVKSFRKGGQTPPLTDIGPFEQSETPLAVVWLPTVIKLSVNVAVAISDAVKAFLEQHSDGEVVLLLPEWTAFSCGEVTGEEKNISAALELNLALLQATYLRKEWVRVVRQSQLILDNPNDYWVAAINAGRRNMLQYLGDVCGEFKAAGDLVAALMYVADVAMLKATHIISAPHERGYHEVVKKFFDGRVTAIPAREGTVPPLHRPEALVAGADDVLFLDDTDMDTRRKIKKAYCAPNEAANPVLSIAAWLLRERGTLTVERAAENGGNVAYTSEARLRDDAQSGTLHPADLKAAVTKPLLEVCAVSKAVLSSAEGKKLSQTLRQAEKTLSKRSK

[8] = molecular target: T4, Tyrosyl-tRNA synthetase, putative (Trypanosoma cruzi (strain CL Brener)); assay: Trypanosoma cruzi tyrosyl tRNA synthetase (TcYRS) SOP; format: functional; conditions: 30 µM
[9] = molecular target: Chromo domain-containing protein 1 (Saccharomyces cerevisiae (strain ATCC 204508 / S288c) (Baker's yeast)) (UniProt P32657); assay: ScCHD-1 Enzyme Inhibition Assay; format: functional; conditions: 30 µM; further: in the data most compounds retested in dose-response had high values
Chromo domain-containing protein 1 (Saccharomyces cerevisiae (strain ATCC 204508 / S288c) (Baker's yeast)), sequence (P32657 whole entry, the tested form may be a part): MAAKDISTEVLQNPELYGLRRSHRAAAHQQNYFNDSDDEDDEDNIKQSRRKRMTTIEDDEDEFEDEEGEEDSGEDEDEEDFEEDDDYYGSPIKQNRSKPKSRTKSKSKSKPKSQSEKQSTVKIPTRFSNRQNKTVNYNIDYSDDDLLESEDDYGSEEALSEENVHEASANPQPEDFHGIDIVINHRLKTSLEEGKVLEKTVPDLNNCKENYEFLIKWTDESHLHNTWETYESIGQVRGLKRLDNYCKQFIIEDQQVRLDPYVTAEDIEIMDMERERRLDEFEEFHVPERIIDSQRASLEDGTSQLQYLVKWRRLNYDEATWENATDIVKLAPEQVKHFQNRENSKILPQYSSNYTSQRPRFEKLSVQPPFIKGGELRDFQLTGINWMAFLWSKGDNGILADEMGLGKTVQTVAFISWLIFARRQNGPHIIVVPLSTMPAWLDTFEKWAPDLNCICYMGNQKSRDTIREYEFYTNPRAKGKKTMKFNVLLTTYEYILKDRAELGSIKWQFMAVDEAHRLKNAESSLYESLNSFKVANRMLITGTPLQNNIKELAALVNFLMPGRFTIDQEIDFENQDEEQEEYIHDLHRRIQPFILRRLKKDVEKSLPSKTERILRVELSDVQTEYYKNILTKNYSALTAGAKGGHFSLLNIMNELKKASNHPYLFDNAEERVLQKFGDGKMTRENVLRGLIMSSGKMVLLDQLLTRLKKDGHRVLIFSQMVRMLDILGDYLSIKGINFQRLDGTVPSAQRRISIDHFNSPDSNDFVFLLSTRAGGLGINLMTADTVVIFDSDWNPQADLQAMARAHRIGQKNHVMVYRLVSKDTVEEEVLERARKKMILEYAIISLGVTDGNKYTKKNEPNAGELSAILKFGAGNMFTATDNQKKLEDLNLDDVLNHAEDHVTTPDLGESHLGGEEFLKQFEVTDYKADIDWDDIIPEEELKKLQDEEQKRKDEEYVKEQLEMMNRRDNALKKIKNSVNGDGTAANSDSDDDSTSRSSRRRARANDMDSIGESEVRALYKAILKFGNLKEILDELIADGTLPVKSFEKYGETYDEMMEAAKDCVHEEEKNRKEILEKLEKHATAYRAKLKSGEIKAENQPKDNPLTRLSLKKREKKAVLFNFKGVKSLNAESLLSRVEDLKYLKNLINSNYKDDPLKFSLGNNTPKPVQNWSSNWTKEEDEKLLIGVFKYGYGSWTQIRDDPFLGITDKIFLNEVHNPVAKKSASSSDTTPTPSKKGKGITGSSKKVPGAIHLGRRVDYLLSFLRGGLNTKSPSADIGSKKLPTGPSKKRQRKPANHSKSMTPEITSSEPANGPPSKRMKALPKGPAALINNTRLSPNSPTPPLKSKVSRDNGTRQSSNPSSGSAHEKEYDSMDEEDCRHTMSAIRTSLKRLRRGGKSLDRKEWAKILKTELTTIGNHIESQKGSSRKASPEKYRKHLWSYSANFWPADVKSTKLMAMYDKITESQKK

Protein translocase subunit SecA (Escherichia coli (strain K12)), sequence (P10408 whole entry): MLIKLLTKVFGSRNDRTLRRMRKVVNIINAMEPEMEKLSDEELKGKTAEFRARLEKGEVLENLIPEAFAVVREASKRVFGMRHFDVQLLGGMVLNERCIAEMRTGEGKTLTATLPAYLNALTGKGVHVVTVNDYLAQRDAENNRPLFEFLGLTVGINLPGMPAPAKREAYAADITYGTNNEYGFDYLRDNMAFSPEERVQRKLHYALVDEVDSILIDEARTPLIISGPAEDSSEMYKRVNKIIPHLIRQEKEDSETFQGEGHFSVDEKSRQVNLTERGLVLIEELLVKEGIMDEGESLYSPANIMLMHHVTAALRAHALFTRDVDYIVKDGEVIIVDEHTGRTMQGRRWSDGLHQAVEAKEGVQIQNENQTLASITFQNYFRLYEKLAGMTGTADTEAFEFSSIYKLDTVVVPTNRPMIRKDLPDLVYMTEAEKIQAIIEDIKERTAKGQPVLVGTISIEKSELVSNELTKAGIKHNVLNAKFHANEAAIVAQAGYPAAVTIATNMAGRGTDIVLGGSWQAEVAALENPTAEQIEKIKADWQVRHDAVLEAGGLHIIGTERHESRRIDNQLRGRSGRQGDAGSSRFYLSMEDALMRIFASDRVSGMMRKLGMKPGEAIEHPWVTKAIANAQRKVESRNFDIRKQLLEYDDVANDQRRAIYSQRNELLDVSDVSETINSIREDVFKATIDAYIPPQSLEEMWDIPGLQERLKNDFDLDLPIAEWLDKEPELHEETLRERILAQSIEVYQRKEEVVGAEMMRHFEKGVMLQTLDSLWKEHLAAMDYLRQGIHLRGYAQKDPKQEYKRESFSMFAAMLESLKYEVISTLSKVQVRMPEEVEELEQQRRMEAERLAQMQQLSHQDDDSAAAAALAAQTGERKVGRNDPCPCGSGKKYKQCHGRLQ

| Structure (SMILES) | Percent Effect [1] | Percent Effect [2] | Percent Effect [3] | Percent Effect [4] | Percent Effect (Trypanosoma cruzi) | Percent Effect [5] | Percent Effect [6] | Percent Effect (Homo sapiens) | Percent Effect [7] | Percent Effect [8] | Percent Effect [9] |
| --- | --- | --- | --- | --- | --- | --- | --- | --- | --- | --- | --- |
| O=C(NCC(O)c1ccc(F)c(F)c1)c1cccnc1OCC(F)(F)F (stereo unspecified) | -4.25% | 19.2% | 10.1% | 8.21% | 7.94% | -2% | 15.8% | 5.47% | 4.17% | 16.1% | -4.84% |
| Cn1nnc2c1C(COCC1CC1)CN(C(=O)Cc1ccsc1)C2 (stereo unspecified) | -5.15% | 23.4% | -3.67% | 0.591% | 4.63% | -3.23% | 9.57% | 4.27% | -1.06% | 14.1% | -12.5% |
| c1cncc(OCc2nnn3c2CN(Cc2ccsc2)CCC3)c1 | -3.57% | 2.67% | -0.385% | 1.61% | 7.72% | -48.2% | 6.84% | 1.38% | -3.12% | -5% | -5.39% |
| COc1ccc(S(=O)(=O)N2CCCC3(CCCN3S(C)(=O)=O)C2)cc1 (stereo unspecified) | -2.95% | 10.8% | -2.61% | -2.37% | -8.31% | -2.73% | 12.3% | 7.81% | 0% | 8.64% | -3.67% |
| COc1ccccc1CNC(=O)N1CCCC(NS(C)(=O)=O)C1 (stereo unspecified) | -6.57% | -15.6% | -5.52% | -17.1% | -3.82% | -2.74% | 12.8% | 24% | -25.7% | 7.06% | -22.9% |
| c1ccc(C[C@H]2CN(Cc3nccs3)CC[C@H]2OCC2CC2)cc1 | -4.65% | 2.67% | 3.57% | 3.38% | -0.591% | -2.56% | 4.32% | 21.5% | 3.19% | 11.5% | -3.05% |
| CSCC[C@H](N)C(=O)NCc1cc2n(n1)CCCN(C(=O)C1CCC1)C2 | -0.458% | 6.94% | -3.76% | 1.43% | 8.26% | -0.442% | 10.5% | -24.3% | 0% | 12.8% | -3.49% |
| Cn1cnnc1C1CCCN(C(=O)Cc2ccc3c(c2)OCCO3)C1 (stereo unspecified) | -1.87% | 13% | -0.424% | -2.52% | 3.82% | -1.05% | 13.7% | 13.2% | 7.62% | 18.8% | -15.4% |
| CC(C)CC(=O)N1CC[C@@H]2[C@H](CC1)N(S(C)(=O)=O)CCS2(=O)=O | -4.61% | 18.9% | -5.46% | -1.46% | 5.66% | 25.8% | 14.1% | 6.42% | 5.94% | 13.4% | -6.08% |
| COc1ccc(CN2CCc3ncnc(C4CCOC4)c3CC2)cc1 (stereo unspecified) | -3.47% | 5.33% | -1.49% | -6.97% | 5.41% | -40.3% | 5.13% | 13.6% | 0% | 7.5% | -7.3% |
| Cc1nn(CC(=O)N2CCC(Nc3cccnn3)CC2)c(C)c1Cl | -7.99% | 10.5% | -2.51% | 1.71% | 10.3% | -4.6% | 4.68% | 14.1% | 6.37% | 19.5% | -11.8% |
| Cc1ccc(CN2CCC3(CC2)CC(c2cccnc2)CO3)s1 (stereo unspecified) | -5.83% | 5.41% | 1.22% | -3.96% | 0% | 7.08% | 4.65% | 0.622% | 8.91% | 11% | -2.92% |
| COCCCC(=O)NS(=O)(=O)c1ccc2c(c1)OCCCO2 | -3.41% | 5.26% | -3.3% | 9.85% | -7.94% | 5.75% | -0.0846% | 0.992% | 0.493% | -1.24% | 4.1% |
| CC(C)NC(=O)c1nnn(-c2cccc(C(F)(F)F)c2)c1C1CC1 | -3.01% | 15.3% | -3.96% | 15.4% | 5.73% | 15.4% | 22.8% | 11.4% | 4.21% | 12.8% | 77.3% |
| Cn1cc(C[C@H]2[C@H](O)CCN2CC2CC2)cn1 | -2.02% | -2.7% | 6.23% | 1.34% | 1.27% | -32.8% | 11.2% | 1.21% | 5.41% | 5.13% | 0.853% |
| Cc1ccc(C(=O)N2CCN(Cc3nc(C(C)C)no3)CC2)c(=O)[nH]1 | -7.78% | 2.7% | -5.78% | 5.72% | -4.36% | -2.77% | -4.49% | 13.8% | 1.98% | 1.22% | 7.95% |
